A selection: hits, their analogues and other compounds. The true share with any hit is near 1.8%.
NPR1 activator: GC-A stimulated cGMP production enhancers – HEK293 GC-A cells, cGMP TR-FRET, EC30 ANP, primary screen | Atrial natriuretic peptide receptor 1 (Homo sapiens), P16066 | 0% at EC30 ANP, 100% saturating ANP | activation, % at 10 µM | 370,000 compounds, 0.14% hits | AID 1671463, 2021; in the data active = activation above about 40%
GC-B act: human GC-B receptor activators, primary screen, HEK293 GC-B cells, cGMP TR-FRET, EC30 CNP. 370,000 compounds, 0.11% hits. activation, % at 10 µM. 0% at EC30 CNP, 100% saturating CNP;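 active = activation at 10 µM reaching about 35% in either raw or pattern-adjusted values, limit read from the data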
Target sequence (P20594 whole entry, looked up): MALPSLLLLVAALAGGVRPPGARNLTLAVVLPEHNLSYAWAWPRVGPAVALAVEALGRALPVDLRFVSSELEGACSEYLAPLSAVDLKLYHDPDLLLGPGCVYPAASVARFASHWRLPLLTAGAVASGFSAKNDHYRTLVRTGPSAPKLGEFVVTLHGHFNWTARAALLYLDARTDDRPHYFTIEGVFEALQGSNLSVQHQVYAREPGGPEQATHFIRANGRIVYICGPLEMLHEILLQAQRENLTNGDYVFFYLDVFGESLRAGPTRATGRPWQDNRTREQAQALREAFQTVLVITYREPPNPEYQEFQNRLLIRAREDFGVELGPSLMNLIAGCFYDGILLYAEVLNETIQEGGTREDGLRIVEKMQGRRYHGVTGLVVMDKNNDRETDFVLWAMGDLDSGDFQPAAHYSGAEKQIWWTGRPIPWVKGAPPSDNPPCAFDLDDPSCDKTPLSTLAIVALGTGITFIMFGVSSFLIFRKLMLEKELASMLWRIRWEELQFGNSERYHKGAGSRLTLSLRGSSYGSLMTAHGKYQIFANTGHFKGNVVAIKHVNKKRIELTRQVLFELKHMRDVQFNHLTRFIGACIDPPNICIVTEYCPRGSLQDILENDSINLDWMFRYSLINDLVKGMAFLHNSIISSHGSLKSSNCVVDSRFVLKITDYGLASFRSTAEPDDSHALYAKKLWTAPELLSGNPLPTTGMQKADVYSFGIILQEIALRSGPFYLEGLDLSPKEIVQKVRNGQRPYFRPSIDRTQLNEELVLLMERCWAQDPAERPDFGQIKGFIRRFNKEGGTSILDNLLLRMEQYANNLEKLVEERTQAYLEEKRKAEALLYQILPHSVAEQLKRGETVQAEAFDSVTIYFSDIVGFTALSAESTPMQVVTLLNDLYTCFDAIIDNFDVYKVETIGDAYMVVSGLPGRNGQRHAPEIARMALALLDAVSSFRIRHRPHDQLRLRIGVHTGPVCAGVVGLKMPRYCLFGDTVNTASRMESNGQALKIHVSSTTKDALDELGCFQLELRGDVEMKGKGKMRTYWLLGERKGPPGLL
Granule exo inh: LAMP-1 surface exposure blockers, TALL-104 cells – cell-based, flow cytometry, MLPCN library, primary screen; 360,000 compounds, 0.66% hits; inhibition, % at 10 µM; TALL-104 LAMP-1 surface exposure; cells stimulated with thapsigargin and PMA;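 active = inhibition above about 55%, limit read from the data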
Myeloid diff MLP: induction of myeloid progenitor differentiation, primary screen, cell-based, flow cytometry, MLPCN library; ER-HoxA9 myeloid progenitors, lysozyme-GFP differentiation; calls only at 10 µM; 360,000 compounds, 1% hits; AID 624256, 2012;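 active = normalized GFP-positive differentiation at or above the plate's own cutoff, the solvent-only control mean plus 3 SD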;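 also: cells exposed to compound for four days before flow analysis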
The depositor's hits bear a star; i = inactive; ? = inconclusive; · = not tested or not shown; + = active, no number.

SMILES | NPR1 activator | GC-B act | Granule exo inh | Myeloid diff MLP
CC(C)C(=O)OCCCN1CCC2(CCC(c3ccccc3)CC2)C1=O (centres undefined) | -1 | -11 | · | ·
CCCOC(=O)c1ccc(Oc2c(-c3ccc(OCC)cc3O)n[nH]c2C)cc1 | -3 | 6 | 20 | i
Cc1cc2c(c(=O)o1)[C@@]1(C(=O)N(C)c3ccccc31)C1=C(CCCC1=O)O2 | 4 | 5 | · | ·
O=C1Nc2ccccc2-n2nnnc2C1N1CCN(c2ccc(C(F)(F)F)cc2[N+](=O)[O-])CC1 (centres undefined) | -1 | -2 | 3 | i
O=C(COCc1ccccc1)NC1CCCCN(Cc2ccc(Cl)cc2)C1=O (centres undefined) | 1 | -7 | · | ·
CCC[C@H]1[C@@H](NC(=O)c2cccnc2)CC[C@@]23CCCN2C(=O)CCC[C@@H]13 | -6 | 3 | · | ·
COc1ccc(-c2csc3nc(-c4ccc(C)cc4)oc(=O)c23)cc1OC | 10 | -4 | -2 | i
C/C(Cl)=C/Cn1c(N2CCCC2)nc2c1c(=O)n(C)c(=O)n2C | 11 | 3 | 0 | +
N#C/C(=C(/O)COC(=O)CSc1ccc(Cl)cc1)c1nc2ccccc2[nH]1 | -3 | -5 | 0 | +
N#Cc1ccc[n+](CC(=O)c2ccc(Cl)cc2)c1 | -7 | 0 | 8 | +
CCOC(=O)c1ccc(N2C(=O)C=CC2=O)cc1 | · | · | 105* | i
Nc1ccc2nc(-c3ccccc3)cnc2c1 | 13 | 0 | 11 | +
COc1cccc(C(=O)N2CCC(Oc3cccnc3)CC2)c1 | 3 | -4 | · | ·
C=CCN1C(=O)/C(=C/c2ccc(-c3ccc(F)cc3)o2)SC1=S | 4 | -5 | 93* | i
O=C1C(=O)N(CCCc2ccccc2)c2ccccc21 | · | · | 76* | ?
CCOC(=O)C1=CCN(S(=O)(=O)c2ccccc2C)C1c1cccc(Br)c1 (centres undefined) | -13 | -9 | 0 | i
NC(=S)N/N=C\c1c2ccccc2cc2ccccc12 | -5 | -3 | 65* | i
CCn1c(SCC(=O)Nc2ccc(C(C)C)cc2)nnc1-c1ccc(C(C)(C)C)cc1 | 2 | 7 | · | ·
CCOC(=O)[C@]12CCCCC/C=C\1N(Cc1ccc(OC)cc1)C(=O)[C@H]2CC(=O)N1CCC(c2ccccc2)CC1 | -2 | 7 | · | ·
O=C(C[n+]1ccc(C(=O)NCc2ccccc2)cc1)c1ccc2c(c1)OCCO2 | 2 | -4 | -1 | i
CN(C)c1ccc(/C=C2\N=C(c3ccc(Cl)c([N+](=O)[O-])c3)NC2=O)cc1 | 15 | -4 | 1 | +
COc1ccc(CN(CCN2CCOCC2)C(=O)c2cc(F)ccc2F)cc1OC | 1 | -4 | · | ·
CC1(C(=O)NCc2cccnc2)Cc2c(-c3cccc(C(F)(F)F)c3)ccnc2O1 (centres undefined) | 0 | -6 | 3 | i
CCCC1CCC2(CCCN2CCOC(=O)Nc2cccc(Cl)c2)CC1 (centres undefined) | -3 | -8 | · | ·
C=CCn1c(N2CCN(c3ccc(OC)cc3)CC2)nc2c1c(=O)n(C)c(=O)n2C | 0 | -6 | -5 | i
SMILES | NPR1 activator | GC-B act | Granule exo inh | Myeloid diff MLP
COc1cc(NC(=O)CSc2nnc3ccccn23)cc(OC)c1OC | -3 | 0 | -8 | i
CC(=O)Nc1ccc(NC(=O)C2CCC(N3C(=O)C4C5C=CC(C6CC56)C4C3=O)CC2)cc1 (centres undefined) | 0 | 0 | 1 | i
Cc1ccc(C(=O)NCC(=O)OCc2nc3sc(C)c(C)c3c(=O)[nH]2)cc1 | -4 | -3 | · | ·
CCc1cccc2cc3c(N)c(C(=O)Nc4ccc(S(=O)(=O)N5CCCC5)cc4)sc3nc12 | 10 | 1 | -5 | +
CCC1CCCCN1S(=O)(=O)c1ccc(NC(=O)c2nc(S(C)(=O)=O)ncc2Cl)cc1 (centres undefined) | 42* | 20 | 30 | ?
COc1ccc(C(=O)CC(Nc2ccc([N+](=O)[O-])cc2)c2ccc(Cl)cc2)cc1 (centres undefined) | -5 | 0 | -4 | +
O=C(Cn1c(=O)cnc2ccccc21)Nc1cc(Cl)ccc1N1CCOCC1 | -6 | -9 | -10 | +
CC(C(=O)c1ccc(Br)cc1)[n+]1cccc2ccccc21 (centres undefined) | -4 | 2 | 15 | +
Cc1cc(C)c(C)c(S(=O)(=O)N2CCN(C(=O)c3cc(=O)[nH]c4ccccc34)CC2)c1C | -7 | -1 | 19 | +
COC(=O)[C@]12C[C@H](CC(=O)N3CCSCC3)C(=O)N(Cc3cccc4ccccc34)C1=C[C@H](COCc1ccccc1)O[C@@H]2C | 0 | 1 | · | ·
Cc1[nH]c2ccccc2c1/C=C/C(=O)c1ccccc1 | 3 | -5 | 3 | +
CCCCCN1C=CC=C/C1=C\C=C(C#N)C#N | -6 | -1 | 3 | i
O=C(c1ccccc1)C(CCC(CN1CCOCC1)C(=O)c1ccccc1)CN1CCOCC1 (centres undefined) | -24 | -21 | 76* | i
CC(=O)N1CCc2cc(S(=O)(=O)CCC(=O)Nc3ccccc3F)ccc21 | 1 | 1 | -3 | +
Cc1ccccc1Cn1cc(CN2[C@@H](C)COc3cc(Br)ccc3S2(=O)=O)nn1 | -3 | 0 | · | ·
CCCCc1ccc(NC(=O)c2ccc(NS(C)(=O)=O)cc2)cc1 | -6 | -10 | 1 | +
FC(F)(F)c1cc(Cc2nc3ccccc3n2C(CCc2ccccc2)c2nc3ccccc3[nH]2)cc(C(F)(F)F)c1 (centres undefined) | -22 | -21 | 15 | i
O=C(Nc1cccc(Cl)c1)c1nc[nH]c1C(=O)Nc1ccccc1F | 3 | -2 | 2 | i
N#C/C(C(=O)Nc1ccc(Cl)cc1)=C(/S)Nc1ccccc1 | 58* | 34 | 31 | i
N#C/C(=C/C1=C(N2CCOCC2)C(=C/c2ccc(Cl)cc2)/CC1)C(=O)Nc1ccccc1F | 0 | 0 | 0 | +
Cc1cc(Nc2cccc(F)c2)nc(NCc2ccccc2)n1 | 1 | -1 | 4 | +
CCOC(=O)CN1C(=O)C(=O)N(Cc2ccccc2)C1=O | 1 | 5 | 2 | ·
COc1ccc(-n2nnnc2C(c2ccccc2OC(F)(F)F)N2CCN(C/C=C/c3ccccc3)CC2)cc1 (centres undefined) | -2 | 2 | 15 | +
CCOc1ccc(-n2cc(C(=O)Nc3cccc(C)n3)c3cc(OC)c(OC)cc3c2=O)cc1 | 26 | 36* | -2 | i
COc1ccccc1/C=N\NC(=O)c1ccc(COc2ccc(C)c(C)c2)o1 | -1 | -1 | -14 | +
CCOc1cccc2sc(N(CCCN(C)C)C(=O)c3ccc(S(=O)(=O)N4CCc5ccccc5C4)cc3)nc12 | -8 | -1 | 38 | ?
CN(Cc1ccccc1)C(=O)c1cccc(NC(=O)Cc2cccc(NC(=O)C3CCN(C(=O)C4CC4)CC3)c2)c1 | -2 | 7 | -4 | +
